Assay results published in article PMC4336329 (PLoS ONE, 2015).
Among all 310,000 compounds or so, about 2,200 (0.71%) showed an effect of 50% or more. Effects have a minus sign here. The sample holds strong results, similar compounds and a random draw of the others, so the mix is not that of the screen.

Target: human ether-à-go-go-related gene (hERG) potassium channel (human, UniProt Q12809)
Assay: primary screen, population patch clamp on CHO cells stably expressing hERG; higher = less effect of the substance

Sequence of human ether-à-go-go-related gene (hERG) potassium channel (Q12809 whole entry, looked up): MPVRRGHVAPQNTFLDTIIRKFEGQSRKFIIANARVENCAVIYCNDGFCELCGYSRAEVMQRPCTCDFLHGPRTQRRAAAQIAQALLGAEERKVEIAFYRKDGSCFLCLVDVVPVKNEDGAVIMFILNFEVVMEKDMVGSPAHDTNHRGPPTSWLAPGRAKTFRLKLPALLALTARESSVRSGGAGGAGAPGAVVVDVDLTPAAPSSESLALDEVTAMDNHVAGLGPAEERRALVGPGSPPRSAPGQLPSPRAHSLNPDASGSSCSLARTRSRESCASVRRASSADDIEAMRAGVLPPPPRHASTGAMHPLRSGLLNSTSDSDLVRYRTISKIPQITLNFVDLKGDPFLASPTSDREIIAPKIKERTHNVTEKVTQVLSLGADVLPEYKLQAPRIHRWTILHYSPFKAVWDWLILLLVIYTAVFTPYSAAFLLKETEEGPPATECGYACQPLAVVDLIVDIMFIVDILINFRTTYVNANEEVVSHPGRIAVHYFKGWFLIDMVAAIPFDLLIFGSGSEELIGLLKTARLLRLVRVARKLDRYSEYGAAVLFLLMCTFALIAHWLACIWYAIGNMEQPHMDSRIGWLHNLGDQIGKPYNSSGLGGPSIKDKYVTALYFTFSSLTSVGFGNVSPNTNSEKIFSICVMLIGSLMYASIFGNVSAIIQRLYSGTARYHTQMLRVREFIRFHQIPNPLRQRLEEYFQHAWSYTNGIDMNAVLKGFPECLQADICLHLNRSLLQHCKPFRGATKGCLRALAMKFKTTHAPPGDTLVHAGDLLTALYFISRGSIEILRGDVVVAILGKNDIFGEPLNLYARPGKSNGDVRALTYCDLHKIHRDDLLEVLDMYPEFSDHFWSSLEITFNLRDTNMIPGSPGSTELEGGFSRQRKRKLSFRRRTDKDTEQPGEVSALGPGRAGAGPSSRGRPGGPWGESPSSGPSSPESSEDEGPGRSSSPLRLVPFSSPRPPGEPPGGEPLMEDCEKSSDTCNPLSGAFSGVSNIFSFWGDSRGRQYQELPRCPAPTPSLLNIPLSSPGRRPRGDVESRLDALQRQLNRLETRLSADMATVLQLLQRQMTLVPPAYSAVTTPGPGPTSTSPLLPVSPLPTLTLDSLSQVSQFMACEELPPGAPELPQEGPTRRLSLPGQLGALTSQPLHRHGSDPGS

SMILES	hERG current change (%, negative = inhibition) at 1uM [%]
O=C(O)CC1SC(=O)N(CC(=O)c2ccccc2)C1=O (stereo not shown)	8.06
CN(C)c1cc(NC(=O)CNC(C)(C)C)c2ccccc2n1.O=C(O)C(=O)O	2.05
CSc1ccc(CN2CCC(CO)(CCOc3ccccc3)CC2)cc1	-81.2
O=C(c1noc2c1CCCC2)N1CCN(c2ccc(F)cc2)CC1	20
COc1ccc(C2=CSC3=NCCN23)cc1[N+](=O)[O-]	2.48
O=C(Nc1ccnn1C1CCN(CCCC2CCCC2)CC1)c1ccccc1	-60.9
O=C(NCC(c1ccco1)N1CCc2ccccc2C1)c1ccc([N+](=O)[O-])cc1 (stereo not shown)	-7.15
CN(C)CCCN(C(=O)c1ccco1)c1nc2c(F)cccc2s1.Cl	-62.9
COc1ccccc1CN1CCC(n2nccc2NC(=O)CCCc2ccccc2)CC1	-42.7
O=C(Nc1ccnn1C1CCN(Cc2ccc3nonc3c2)CC1)c1cccc(F)c1	-1.92
CC(=O)N1CCC(O)(c2cccc(C(F)(F)F)c2)CC1	8.78
O=C(Cn1nnc2ccccc21)N1CCCCC1	2.74
COc1ccc(NC(=O)NC2(C(=O)N3CCCC(C)C3)CCCCC2)cc1 (stereo not shown)	14.1
Cc1c(CCOC(=O)CC23CC4CC(CC(C4)C2)C3)sc[n+]1CC(=O)c1ccccc1.[Br-]	-6.04
O=C(CSc1nnc(-c2ccc(Br)cc2)n1CCc1ccccc1)NC1CCS(=O)(=O)C1 (stereo not shown)	-60.7
CCCCN(C)CCNC(=O)CN1C(=O)CSc2ccc(S(=O)(=O)N3CCCCC3)cc21	-6.21
Cc1cc([N+](=O)[O-])ccc1NC(=O)Nc1ccccc1F	13
COc1ccc(CCNC(=O)c2cc3c(=O)n4cccc(C)c4nc3n(CCCN3CCOCC3)c2=N)cc1	-85.1
COCCCNC(=O)CS(=O)(=O)Cc1nc(-c2cccc(OC)c2)oc1C	11.3
Cc1nnsc1C(=O)Nc1ccc(S(=O)(=O)N2CCCCC2C)cc1 (stereo not shown)	12.5
COc1ccc(CCNC(=O)c2cc3c(=O)n4ccccc4nc3n(CCCN3CCOCC3)c2=N)cc1OC	-39.4
CCOc1cc(S(=O)(=O)NC2CC(C)(C)NC(C)(C)C2)ccc1Cl	11.2
Cc1cc(C)n2c(Br)c(CSc3nc4ccccc4o3)nc2n1	-53
O=P(C(Cl)Cl)(N1CCOCC1)N1CCOCC1	17.8
CCOc1ccc(NC(=O)CC2C(=O)N(c3cccc(OC)c3)C(=O)N2CCOC)cc1 (stereo not shown)	3.67
O=[N+]([O-])c1cc(NS(=O)(=O)c2ccc(Cl)nc2)ccc1Cl	-0.66
CCN1CCN(C(=O)/C(=C/c2cccs2)NC(=O)c2ccc(C)c(C)c2)CC1	-83.5

SMILES	hERG current change (%, negative = inhibition) at 1uM [%]
Cc1ccc(CN2C(=O)CSC2c2ccc(F)cc2)cc1 (stereo not shown)	12.2
COc1ccc(Cc2noc(CN3CCCC(C(=O)c4cccs4)C3)n2)cc1OC (stereo not shown)	9.47
COc1ccc(C2C(C(=O)N3CCN(c4ccccn4)CC3)CCC(=O)N2c2ccc(OC)cc2)cc1 (stereo not shown)	-0.548
COC(=O)CN1C(=O)Nc2ccc(Br)cc2C1c1ccccc1Cl (stereo not shown)	-8.8
CCOC(=O)N1CCN(Cc2cc(=O)oc3cc4c(cc23)CCC4)CC1	-3.49
O=C(/C=C/c1ccc(F)cc1)N1CCCN(C(=O)/C=C/c2ccc(F)cc2)CC1	-84.7
COc1ccc(CCNCC(O)COc2c(C)cccc2C)cc1OC.O=C(O)C(=O)O (stereo not shown)	7.9
CCN(CC)c1ccc(NC(=O)CN2CCN(CC(=O)Nc3ccccc3OC)CC2)cc1	-0.407
CCN1CCN(c2ccc(S(=O)(=O)N3CCCCC3)cc2NC(=O)c2ccc(C)o2)CC1	-62.4
CCOc1ccc(CN(C)CC(=O)c2c(N)n(Cc3ccccc3)c(=O)n(CC)c2=O)cc1OC	-82.5
Cc1ccc(NC(=O)C(c2ccccc2)N2CCN(CC(=O)N3CCOCC3)CC2)cc1 (stereo not shown)	-8.48
CCOC(=O)C1(CCc2ccccc2)CCN(Cc2ccccn2)CC1	-57.1
C=CCn1c(SCC(=O)N(C)C2CCS(=O)(=O)C2)nc2ccccc2c1=O (stereo not shown)	-36.1
Cc1ccccc1-c1nc(CN2CCC(C(=O)NCc3ccco3)CC2)c(C)o1	-34.7
Cc1cc(C)n(CC(=O)c2ccc(Br)cc2)c(=O)c1C#N	-2.8
CCC1=Nc2ccccc2NC2=C1C(=O)CCC2.Cl	-18.7
Cc1cn(COC/C=C/c2ccccc2)c(=O)[nH]c1=O	7.16
COc1cc(C)c(CN2CCN(CC(=O)Nc3ccccc3C(=O)NC3CC3)CC2)cc1OC	-87.6
COc1ccc(NC(=O)CN2CCN(CC(=O)Nc3ccccc3Cl)CC2)c(OC)c1	-48
Cc1cc2oc(=O)cc(CN3CCN(C/C=C/c4ccccc4)CC3)c2cc1O	-67.8
CC(=O)c1ccc(N2CCN(C(=O)COc3ccccc3F)CC2)c(F)c1	-11.1
CC(CN1C(C)CCCC1C)OC(=O)c1ccccc1Br.Cl (stereo not shown)	4.15
CC(C)c1ccc(CN2CCC(Oc3ccc(C(=O)N4CCCC4)cc3)CC2)cc1	-33.7
COc1ccccc1CCCNC(=O)C1CCC(=O)N(CCc2ccc(Cl)cc2)C1 (stereo not shown)	-3.88
CC(C)N1C(=O)S/C(=C/c2ccc3c(c2)n(C)c(=O)n3C)C1=O	-5.59
COc1ccc(N(C(=O)c2ccc(F)cc2)C2=CC3CCC(C2)N3C)cc1.Cl (stereo not shown)	-50.3
CCOC(=O)C1CCCN(Cc2ccc(OC)cc2OC)C1 (stereo not shown)	-13.6

SMILES	hERG current change (%, negative = inhibition) at 1uM [%]
CCc1ccc(NC(=O)CSCc2nc(N)nc(Nc3ccccc3CC)n2)cc1	10.9
Cc1cc(N2CCN(C)CC2)n2nc(-c3ccc(Cl)cc3)nc2n1	-67.2
CC(C)CNS(=O)(=O)c1ccc(CCC(=O)N2CCN(c3ccc(F)cc3)CC2)cc1	-9.44
Cc1ccc(S(=O)(=O)N2CCC(C(=O)Nc3ncccc3O)CC2)cc1	-13.8
N=c1c(C(=O)NCCN2CCOCC2)cc2c(=O)n3ccccc3nc2n1CCCN1CCOCC1	13.2
COc1ccc(CCNC(=O)CO/N=C/c2cc3c(cc2Br)OCO3)cc1OC	14.5
O=C1N(Cc2cccc(Cl)c2)C[C@@H]2C[C@@H](c3cccc4ncccc34)N3CCC[C@@]123	-2.07
CC1(C)CC(=O)c2cc(OCC(=O)NCCN3CCOCC3)ccc2O1	16.6
CCC1CCCCN1Cc1nc(Cc2ccccc2Cl)no1 (stereo not shown)	4.88
COc1ccccc1OCCNC(=O)/C=C/c1ccc([N+](=O)[O-])cc1	-9.26
CC(NC(=O)C(=O)NCCN1CCN(C(=O)c2ccccc2Br)CC1)c1ccccc1 (stereo not shown)	9.08
CCOc1ccc(C(O)Cn2c(=N)n(CCN3CCCCC3)c3ccccc32)cc1.Cl (stereo not shown)	-56
COc1ccc(-c2nc(CS(=O)CC(=O)NCc3ccco3)c(C)o2)cc1 (stereo not shown)	-1.89
COc1ccc(C(=O)CCC(=O)N2CCN(c3ccc([N+](=O)[O-])cc3)CC2)cc1	-28.4
COc1ccc(CNC(=O)NCc2ccc(OC)c(OC)c2)cc1OC	17.1
OCCOCCn1c(C2CCCN2c2nc(-c3ccc(F)cc3)cs2)nc2cc(Cl)c(Cl)cc21 (stereo not shown)	-0.144
Cc1ccc(Nc2nc(N)nc(CSc3nc(C)cc(C)n3)n2)cc1	8.5
COC(=O)C(C)NC(=S)N1CC2C[C@@H](C1)Cn1c2cccc1=O (stereo partly shown)	15.6
CCN(c1cccc(C)c1)S(=O)(=O)c1ccc(-c2ccc(=O)[nH]n2)o1	12.8
Cc1[nH]c2ccc(Br)cc2c(=S)c1C/C=C/Cl	5.3
CCn1cc(C(=O)NCCCN2CCCC(C)C2)c(=O)c2cc(S(=O)(=O)N3CCOCC3)ccc21 (stereo not shown)	16.1
O=c1[nH]c(SCc2ccccc2)nc2c1cnn2-c1ccc(F)cc1	4.7
COc1ccc2c(c1)[nH]c1c(=O)n(CC3CCCO3)cnc12 (stereo not shown)	14.6
CO/N=C/c1ccc(N2CCN(C(=O)c3ccc(C)cc3)CC2)c([N+](=O)[O-])c1	-67.2
Cc1cccc(NC(=S)N/N=C/c2ccc([N+](=O)[O-])s2)c1	11.2
